Hits are enriched below; roughly 1.2% of the tested compounds scored in any of these assays.
RGS7-Gao reg: regulators of human RGS7-Galphao interaction | P09471 | Multiplexed bead flow cytometry, RGS7-Galphao binding; actives lie on both sides | binding response (% of control), % at 10 µM | hit rate 0.35% among 220,000; in the data active = binding response below about 49% or above about 150%; inconclusive = no clear call, values can overlap the other calls; inactive = in between;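 note: fluorescent Galphao held in activated GDP-AlF4 state binding bead-coupled RGS7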
RGS16-Gao: RGS16-Galphao interaction regulator (human); O15492+P09471; bead-based flow cytometry RGS16-Galphao binding, fluorescence; actives lie on both sides; binding response (% of control), % at 10 µM; hit rate 0.38% among 220,000; call rule not given here;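 note: Galphao activated by GDP with aluminum fluoride before binding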
Target sequence (O15492 whole entry, looked up): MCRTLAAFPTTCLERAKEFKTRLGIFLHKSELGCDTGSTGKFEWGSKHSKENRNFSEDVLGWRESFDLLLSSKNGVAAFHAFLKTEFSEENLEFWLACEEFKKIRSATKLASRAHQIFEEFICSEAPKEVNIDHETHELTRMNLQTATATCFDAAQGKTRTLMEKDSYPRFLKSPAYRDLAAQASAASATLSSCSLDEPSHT
Target sequence (P09471 whole entry, looked up): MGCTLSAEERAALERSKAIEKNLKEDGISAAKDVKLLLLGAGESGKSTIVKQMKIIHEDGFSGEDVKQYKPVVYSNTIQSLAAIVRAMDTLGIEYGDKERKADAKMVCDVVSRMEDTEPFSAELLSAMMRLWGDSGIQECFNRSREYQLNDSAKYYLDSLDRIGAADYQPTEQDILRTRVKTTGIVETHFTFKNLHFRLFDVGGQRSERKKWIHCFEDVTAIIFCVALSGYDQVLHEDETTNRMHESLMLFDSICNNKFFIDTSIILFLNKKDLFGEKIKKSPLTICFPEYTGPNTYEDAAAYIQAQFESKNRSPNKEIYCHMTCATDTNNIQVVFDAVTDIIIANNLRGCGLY
GSH bead fluor: compound fluoresces at 488/530 nm on GSH beads | GSH beads flow cytometry, compound fluorescence 488/530 nm; stronger effect = higher value | fluorescence (KMESF) at 10 µM | hit rate 0.25% among 190,000; in the data active = fluorescence above about 89;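 note: glutathione beads carrying GST-tagged Bcl family fusion proteins plus one bare bead set; values are compound well signal with DMSO vehicle wells as background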
Avidin bead fluor: avidin bead compound fluorescence profile | Avidin beads, compound fluorescence 488/530 nm, flow cytometry; stronger effect = higher value | fluorescence (KMESF) at 10 µM | hit rate 0.38% among 220,000; in the data active = fluorescence above about 47
RGS8-Gao: regulators of human RGS8-Galphao interaction; multiplexed bead flow cytometry, RGS8-Galphao binding; actives lie on both sides; hit rate 0.34% among 220,000; response (percent of control binding), % at 10 µM; P09471; in the data active = response below about 60% or above about 140%; inactive = in between;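 note: Galphao activated as the GDP aluminium fluoride complex binding bead-coupled RGS8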
RGS4-Gao reg: modulates binding of RGS4 to human Galphao; P09471; Multiplexed bead flow cytometry; actives lie on both sides; binding response (% of control), % at 10 µM; hit rate 0.33% among 220,000; in the data active = binding response below about 49% or above about 150%; inactive = in between;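 note: fluorescent Galphao activated with aluminum fluoride binding bead-coupled RGS4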
* = called active by the depositor; u = inconclusive; x = not tested or not shown; [ ] = dose if it differs, or a comment.

SMILES	RGS7-Gao reg	RGS16-Gao	GSH bead fluor	Avidin bead fluor	RGS8-Gao	RGS4-Gao reg
COc1cccc2sc(NC(=O)c3ccc(Br)s3)nc12	86.8	92.2	265*	7	90.7	86.9
O=C(O)/C=C/C(=O)Nc1ccc(N2CCOCC2)nc1N1CCOCC1	u	94.0	x	6	93.6	96.8
O=c1cc(-c2ccccc2)[nH]n1-c1nc2ccccc2[nH]1	105.5	89.6	25	50*	95.9	94.3
CCc1cc(=O)[nH]c(-n2[nH]c(-c3ccccc3)cc2=O)n1	102.6	103.6	13	14	102.2	100.6
COc1ccc(OC)c(C(=O)CSc2nc3ccccc3n2CC(=O)NC(C)(C)C)c1	106.4	111.0	270*	7	104.5	102.9
CC(C)(C)c1cc(C(=O)C[n+]2ccc(C(=O)NCCCO)cc2)cc(C(C)(C)C)c1O	u	102.5	x	6	99.3	102.0
CCOc1ccccc1OCC(=O)Nc1nnc(C)s1	130.9	110.2	30	117*	104.2	109.3
Cc1cc(C(=O)Nc2ccc(F)cc2C)n(-c2ccccc2)n1	u	98.5	x	x	97.4	98.1
Cc1ccc(N=Cc2nc(-c3ccc(C)cc3)oc2O)cc1	108.0	103.2	16	7	104.0	105.6
CC[n+]1c(/C=C2/C=C(C)CC(C)(C)C2)sc2ccc(OC)cc21	162.7*[activator]	284.1	30	95*	114.6	181.0*[activator]
Cc1onc(-c2ccccc2)c1CNS(=O)(=O)c1ccccc1	u	95.8	x	3	98.3	99.8
O=C(O)CSc1ncnc2sc(-c3ccccc3)cc12	94.3	98.4	17	8	96.9	96.1
CCN(CC)S(=O)(=O)c1ccc(NC(=O)C2c3ccccc3Oc3ccccc32)cc1	107.3	111.5	23	10	105.4	109.2
Cc1ccc(NC(=O)c2cccc3c2-c2ccccc2C3=O)cc1C	102.3	98.3	21	15	99.7	101.2
COCCn1c(=O)[nH]c(=O)c2c1nc(-c1cc(Br)c3c(c1)OCO3)n2Cc1ccccc1	u	100.3	11	18	99.7	100.9
NC(=O)c1cc2c3ccccc3ccn2c1-c1ccccc1	u	97.5	x	7	98.1	100.7
CCCn1c(N2CCOCC2)nc2c1c(=O)[nH]c(=O)n2C	119.1	96.9	36	60*	96.2	105.0
O=C(Cn1cnc2ccccc21)OCC(=O)N1CCc2ccccc2C1	141.2	121.8	11	52*	119.4	141.8
CCn1cc(CN2N=C(C)CC2c2ccccc2)c(C)n1 (configuration not stated)	98.2	105.3	21	6	101.9	103.5
O=C(OCc1ccc(Cl)c(Cl)c1)c1cnccn1	103.6	106.1	270*	9	100.3	103.0
CCOC(=O)c1c(NC(=O)COC)sc(C(C)=O)c1C	104.1	111.2	54	11	100.8	104.5
CCc1nnc(NC(=O)CCN2C(=O)CCC2=O)s1	93.0	92.3	264*	6	96.6	93.5
O=C(NCc1ccco1)C1CC2CCC1C2 (configuration not stated)	134.6	173.3	246*	9	134.0	116.1
Cc1ccc(C(=O)O)cc1NC(=O)c1cccs1	95.4	98.0	95*	7	101.9	98.5
C(=N\NCc1ccccc1)/c1ccc2nccnc2c1	u	103.4	x	5	100.1	102.5
SMILES	RGS7-Gao reg	RGS16-Gao	GSH bead fluor	Avidin bead fluor	RGS8-Gao	RGS4-Gao reg
O=C(CN1CCN(c2ccccn2)CC1)Nc1ccc(OCc2ccccc2)cc1	119.6	109.9	21	63*	101.5	105.3
O=c1c2ccccc2c(C=Nc2cccc(O)c2)c(O)n1-c1ccc2c(c1)OCO2	92.6	100.3	12	57*	98.0	85.4
COC(=O)COc1cc(C)cc2oc(=O)c(CC(=O)OC)c(C)c12	98.9	93.7	24	60*	96.3	91.3
O=[N+]([O-])c1cc(Cl)cc(/C=N/Nc2nc3ccccc3s2)c1O	101.6	102.1	26	12	104.5	98.8
CCc1ccc2c(c1)cc(CN(C(=S)Nc1cccc(C)c1)C1CC1)c1nnnn12	99.4	97.6	10	27	101.4	99.7
CCN(CC(=O)Nc1ccc(N2CCOCC2)cc1)C(=O)c1ccc(C(F)(F)F)cc1	107.8	101.0	13	9	105.0	103.1
COC(=O)c1ccc(OC(=O)c2ccccn2)cc1	102.3	100.9	269*	7	99.0	100.3
CN(C)C(=O)COC(=O)[C@H](Cc1ccccc1)NC(=O)c1ccco1	109.2	102.2	18	53*	99.4	99.4
COCCn1nnnc1CN1CCSCC1	99.2	98.5	20	12	101.2	97.9
CCCC(=O)OCC(=O)Nc1cc(C(C)(C)C)nn1-c1ccccc1	112.5	117.6	91*	14	103.0	118.3
COc1ccccc1CNC(=O)C1CC(c2ccccc2[N+](=O)[O-])=NO1 (configuration not stated)	107.3	101.5	11	49*	98.6	99.3
O=C1Nc2ccccc2N(O)N1c1ccc(S(=O)(=O)Nc2ccccn2)cc1	128.1	118.6	32	64*	113.0	114.6
CC(C)CCNC(=O)CN(C(=O)Cn1nnc(-c2ccccc2F)n1)c1cccc2c1CCCC2	11.7*	0.7*	23	-1	11.8*	19.6*
Nc1c(C(=O)C2CC2)sc2nc(-c3ccccc3)cc(C(F)(F)F)c12	91.8	88.6	126*	5	95.2	90.1
CC(=O)CCn1cc([N+](=O)[O-])nc1C	u	102	x	11	102	102
O=[N+]([O-])c1cc([N+](=O)[O-])c2c(=Nc3ccccc3)n(-c3ccccc3)n(O)c2c1	u	90.2	11	7	95.4	98.3
C(=N\Nc1ncnc2nc[nH]c12)/c1cccs1	96.9	110.5	16	10	101.8	99.7
CCNC(=O)CSc1nnc(CN2CCCCCC2=O)n1-c1ccccn1	103.3	109.2	15	26	103.1	103.0
CC1CC2(CCCCC2)N2C(=O)C(=O)c3cccc1c32 (configuration not stated)	29.2*	28.3	12	3	43.5*	41.1*
COc1cc(NC(=O)CS(=O)(=O)c2ccc(C)cc2)cc(OC)c1OC	101.1	100.7	33	15	99.7	101.7
CCOC(=O)c1ccc(S(=O)(=O)N2CCN(CC(=O)NC(=O)NC3CCCCC3)CC2)cc1	175.8*[activator]	185.2*[activator]	30	14	152.5*[activator]	187.9*[activator]
COc1ccc(CCCc2nnc(SCC(=O)Nc3nc(C)cs3)n2C)cc1	97.9	100.3	12	9	100.9	101.4
